Records with an inconclusive call do not appear. Active and inactive are the calls of the source. Calls come from the whole dose curve; as a rule, active = well fitted inhibition curve with a large enough effect; inconclusive = small, poorly fitted or top-dose-only effect; inactive = flat fitted curve, though single readings scatter.
Key:
Settings in all cases: P. falciparum in erythrocytes, SYBR Green DNA, 72 h
[1] = qHTS profiling for inhibitors of Plasmodium falciparum proliferation (AID 504749); note: nearly all actives have a fitted effect of over 60% in size
How it was run: (§1)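 P. falciparum-infected erythrocytes (0.3% parasitemia, 2.5% hematocrit final) were exposed to compounds for 72 h at 37 C in 5% CO2, then lysed with SYBR Green buffer overnight at room temperature; parasite DNA fluorescence was normalized to artemisinin and DMSO controls.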

[2] = test system: 3D7; assay: as above
How it was run: as §1

[3] = test system: 7G8; assay: as above
How it was run: as §1

[4] = test system: AA1029; assay: as above
How it was run: as §1

[5] = test system: AS120; assay: as above
How it was run: as §1

[6] = test system: ATS189; assay: as above
How it was run: as §1

[7] = test system: ATS95; assay: as above
How it was run: as §1

[8] = test system: C2A; assay: as above
How it was run: as §1

[9] = test system: CP185; assay: as above
How it was run: as §1

[10] = test system: CP191; assay: as above
How it was run: as §1

Measured: Potency
Potency is the fitted concentration of half-maximal effect.

CC[C@]1(O)CC2CN(CCc3c([nH]c4ccccc34)[C@@](C(=O)OC)(c3cc4c(cc3OC)N(C)[C@H]3[C@@](O)(C(=O)OC)[C@H](OC(C)=O)[C@]5(CC)C=CCN6CC[C@]43[C@@H]65)C2)C1 (some centres not stated)
active: [1]; parasite line A 2510 nM | [1]; parasite line B 3980 nM | [2] 794 nM | [3] 1120 nM | [4] 1410 nM | [5] 2510 nM | [6] 4470 nM | [7] 3550 nM | [8] 2820 nM | [9] 3550 nM | [10] 2820 nM

CC(=O)O[C@H]1C(=O)[C@@]2(C)[C@H]([C@H](OC(=O)c3ccccc3)[C@]3(O)C[C@H](OC(=O)[C@H](O)[C@@H](NC(=O)c4ccccc4)c4ccccc4)C(C)=C1C3(C)C)[C@]1(OC(C)=O)CO[C@@H]1C[C@@H]2O
active: [1]; parasite line A 355 nM | [1]; parasite line B 251 nM | [2] 282 nM | [3] 398 nM | [4] 562 nM | [5] 398 nM | [6] 631 nM | [7] 631 nM | [8] 355 nM | [9] 199 nM | [10] 178 nM

Reference: PubChem BioAssay (NCATS)
